Measured values reported in PubChem BioAssay (Tox21).
Results filed as inconclusive are left out. Activity calls are given as the source filed them. Unless noted, the call rests on the fitted dose curve; in most records, active means well fitted curve in the direction sought with a large enough effect in the repeat runs; inconclusive means weak or mixed curves; inactive means no such curve, though single readings can be large; an effect the other way counts as inactive or inconclusive.

Columns and labels:
[1] = qHTS assay to identify aromatase inhibitors - cell viability counter screen (AID 743084);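 further: cells stimulated with testosterone during compound exposure; nearly all actives have a fitted effect of over 55% in size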
[2] = qHTS assay to identify small molecule that activate the aryl hydrocarbon receptor (AhR) signaling pathway - cell viability counter screen (AID 743086);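 further: HepG2 liver cells carrying the AhR DRE luciferase reporter; series mostly up to about 70 µM; nearly all actives have a fitted effect of over 45% in size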
In short: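 HepG2-AhR-luc (HG2L7.5c1) cells, 4000/well, were preincubated 5 h at 37C, exposed to compound in qHTS format for 24 hr at 37C, then given CellTiter-Fluor for 30 min; viability was read as fluorescence in the reporter wells.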

[3] = qHTS assay to identify small molecule antagonists of the peroxisome proliferator-activated receptor gamma (PPARg) signaling pathway - cell viability counter screen (AID 743194); further: nearly all actives have a fitted effect of over 55% in size
In short: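 PPARg-UAS-bla HEK293H cells were plated, rested 5 h at 37 C, then treated with compounds plus rosiglitazone (50 nM final) for 17 h at 37 C; viability was then read by CellTiter-Glo luminescence after 30 min at room temperature.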

[4] = qHTS assay for small molecule agonists of the antioxidant response element (ARE) signaling pathway - cell viability counter screen (AID 743203; calls by dose curve; further: nearly all actives have a fitted effect of over 55% in size)
In short: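 Viability counter screen: CellTiter-Glo luminescence, read after 30 min at room temperature, in ARE-bla HepG2 wells. Compound exposure lasted 16 h at 37C/5% CO2, following a 5 h pre-incubation of the cells after plating.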

[5] = qHTS assay for small molecule activators of the heat shock response signaling pathway - cell viability counter screen (AID 743209); further: nearly all actives have a fitted effect of over 50% in size
In short: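 Cytotoxicity counter screen run in the same wells as the heat-shock bla reporter assay: HeLa HSE-bla cells, 5 h compound exposure at 37 C, viability read by CellTiter-Glo luminescence.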

[6] = qHTS assay to identify small molecule agonists of the peroxisome proliferator-activated receptor delta (PPARd) signaling pathway - cell viability counter screen (AID 743211); further: nearly all actives have a fitted effect of over 55% in size
In short: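 Counter screen for cytotoxicity run in parallel with the PPARd reporter screen. Beta-lactamase reporter HEK293H cells exposed to compounds 17 h; ATP-based CellTiter-Glo luminescence quantified viability.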

[7] = qHTS assay to identify small molecule antagonists of the peroxisome proliferator-activated receptor delta (PPARd) signaling pathway - cell viability counter screen (AID 743213); further: nearly all actives have a fitted effect of over 50% in size
In short: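 HEK293H PPARd UAS-bla cells, 5 h pre-incubation, compound + L165041 300 nM final, 17 h 37 C; B/G FRET substrate 2 h RT; then CellTiter-Glo 30 min RT, luminescence.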

[8] = molecular target: Bile acid receptor (Homo sapiens) (UniProt Q96RI1); test: qHTS assay to identify small molecule antagonists of the farnesoid-X-receptor (FXR) signaling pathway (AID 743217; active means well fitted inhibition curve with a large enough effect in the signal ratio in the repeat runs, not every such curve was filed as active; the % refers to the signal ratio)
In short: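 Antagonist mode: chenodeoxycholic acid at 50 uM final stimulates a UAS-driven beta-lactamase reporter in HEK 293T FXR-bla cells during 16 h, 37C compound exposure. Read-out is FRET substrate fluorescence after 2 h at room temperature.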

[9] = molecular target: Bile acid receptor (Homo sapiens) (UniProt Q96RI1); test: qHTS assay to identify small molecule agonists of the farnesoid-X-receptor (FXR) signaling pathway (AID 743220; active means well fitted activation curve with a large enough effect in the signal ratio in the repeat runs, not every such curve was filed as active; the % refers to the signal ratio)
In short: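 FXR-UAS-bla HEK 293T cells carrying a UAS-driven beta-lactamase reporter were plated for 5 h at 37C/5% CO2, then exposed to DMSO-dissolved Tox21 10K compounds for 16 h at 37C. A LiveBLAzer B/G FRET substrate was loaded for 2 h at room temperature before fluorescence reading.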

[10] = qHTS assay to identify small molecule antagonists of the farnesoid-X-receptor (FXR) signaling pathway - cell viability counter screen (AID 743221; active means well fitted cell-killing curve with a large enough effect in the repeat runs, not every such curve was filed as active; further: nearly all actives have a fitted effect of over 50% in size)
In short: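 Multiplexed counter screen: viability of FXR-bla HEK 293T cells under agonist stimulation by chenodeoxycholic acid (50 uM, final) and test compound for 16 h at 37 C, measured by CellTiter-Glo luminescence in the reporter wells.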

[11] = molecular target: Peroxisome proliferator-activated receptor gamma (Homo sapiens) (UniProt P37231); test: qHTS assay to identify small molecule agonists of the peroxisome proliferator-activated receptor gamma (PPARg) signaling pathway (AID 743094; active means well fitted activation curve with a large enough effect in the signal ratio in the repeat runs, not every such curve was filed as active; the % refers to the signal ratio)
In short: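 Agonist activity was taken from a beta-lactamase reporter (FRET substrate, 1 h at room temperature) in HEK293H cells carrying a PPARg UAS-bla construct. Compounds in DMSO were incubated 17 h at 37C after a 5 h cell pre-incubation.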

[12] = qHTS assay for small molecule activators of the heat shock response signaling pathway (AID 743210; active means well fitted activation curve with a large enough effect in the signal ratio in the repeat runs, with a control signal flat, not every such curve was filed as active; the % refers to the signal ratio; further: series mostly up to about 63 µM)
In short: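 Heat shock element–beta-lactamase HeLa reporter cells; qHTS with compounds for 5 h at 37 C; detection by FRET substrate fluorescence after 2.5 h at RT.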

[13] = molecular target: Peroxisome proliferator-activated receptor delta (Homo sapiens) (UniProt Q03181); test: qHTS assay to identify small molecule agonists of the peroxisome proliferator-activated receptor delta (PPARd) signaling pathway (AID 743212; calls by dose curve)
In short: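 Beta-lactamase reporter read by fluorescence (LiveBLAzer B/G FRET, 2 h, room temperature). Test agents, in DMSO, incubated at 37 C with PPARd-bla HEK293H cells.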

[14] = molecular target: Peroxisome proliferator-activated receptor delta (Homo sapiens) (UniProt Q03181); test: qHTS assay to identify small molecule antagonists of the peroxisome proliferator-activated receptor delta (PPARd) signaling pathway (AID 743215; active means well fitted inhibition curve with a large enough effect in the signal ratio in the repeat runs, not every such curve was filed as active; the % refers to the signal ratio;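 further: cells stimulated with agonist L165041 at 300 nM final during compound exposure; series mostly up to about 62 µM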)
In short: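 Agonist L165041 (300 nM final) added with compound to PPARd-bla HEK293H UAS-bla reporter cells; 17 h incubation at 37 C. Read-out: LiveBLAzer FRET substrate, 2 h at room temperature, fluorescence intensity.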

[15] = qHTS assay to identify small molecule agonists of the farnesoid-X-receptor (FXR) signaling pathway - cell viability counter screen (AID 743218); further: nearly all actives have a fitted effect of over 45% in size
In short: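 Viability counter screen in the same wells: CellTiter-Glo luminescence, 30 min room-temperature incubation, measured after the beta-lactamase read. Cells were GeneBLAzer FXR-UAS-bla HEK 293T, compound-treated 16 h at 37C.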

[16] = molecular target: Vitamin D3 receptor (Homo sapiens) (UniProt P11473); test: qHTS assay to identify small molecule antagonists of the vitamin D receptor (VDR) signaling pathway (AID 743223; active means well fitted inhibition curve with a large enough effect in the signal ratio in the repeat runs, not every such curve was filed as active; the % refers to the signal ratio)
In short: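 Cells carrying a VDR-driven beta-lactamase reporter (VDR-bla) were co-treated with compound and 3 nM final 1alpha,25-dihydroxyvitamin D3 for 16 h at 37C; reporter activity was measured as FRET substrate fluorescence after 2 h at room temperature.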

[17] = molecular target: Peroxisome proliferator-activated receptor gamma (Homo sapiens) (UniProt P37231); test: qHTS assay to identify small molecule antagonists of the peroxisome proliferator-activated receptor gamma (PPARg) signaling pathway (AID 743191; calls by dose curve; further: series mostly up to about 63 µM; nearly all actives have a fitted effect of over 30% in size)
In short: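 GeneBLAzer PPARg UAS-bla HEK293H cells carrying a UAS-driven beta-lactamase reporter were plated at 3000 cells/well, preincubated 5 h at 37C, then given compound for 17 h at 37C; LiveBLAzer B/G FRET substrate was read after 1 h at room temperature.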

[18] = qHTS assay for small molecule agonists of the antioxidant response element (ARE) signaling pathway (AID 743202; active means well fitted activation curve with a large enough effect in the signal ratio in the repeat runs, not every such curve was filed as active; the % refers to the signal ratio)
In short: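 Following a 16 h, 37 C exposure of reporter HepG2 cells (ARE-driven beta-lactamase, 2,000 cells/well) to compounds, FRET substrate was applied for 2 h at room temperature and fluorescence intensity recorded.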

[19] = molecular target: Vitamin D3 receptor (Homo sapiens) (UniProt P11473); test: qHTS assay to identify small molecule agonists of the vitamin D receptor (VDR) signaling pathway (AID 743222; calls by dose curve)
In short: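 Agonist mode, beta-lactamase reporter: fluorescence from LiveBLAzer B/G FRET substrate (2 h, room temperature) read after 16 h compound treatment at 37 C of VDR-bla cells, which were pre-incubated 4 h after seeding.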

[20] = molecular target: Aryl hydrocarbon receptor (Homo sapiens) (UniProt P35869); test: qHTS assay to identify small molecule that activate the aryl hydrocarbon receptor (AhR) signaling pathway (AID 743085);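 further: HG2L7.5c1 human HepG2 liver cells with stably integrated DRE-driven firefly reporter; series mostly up to about 70 µM; nearly all actives have a fitted effect of over 15% in size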
In short: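 Compounds were tested in HepG2 hepatocellular carcinoma cells harbouring a stably integrated luciferase gene under control of 20 DREs. Increased reporter signal after 24 h treatment at 37C was taken as AhR activation.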

Measured: Potency

Sequence of Vitamin D3 receptor (Homo sapiens) (P11473 whole entry, looked up): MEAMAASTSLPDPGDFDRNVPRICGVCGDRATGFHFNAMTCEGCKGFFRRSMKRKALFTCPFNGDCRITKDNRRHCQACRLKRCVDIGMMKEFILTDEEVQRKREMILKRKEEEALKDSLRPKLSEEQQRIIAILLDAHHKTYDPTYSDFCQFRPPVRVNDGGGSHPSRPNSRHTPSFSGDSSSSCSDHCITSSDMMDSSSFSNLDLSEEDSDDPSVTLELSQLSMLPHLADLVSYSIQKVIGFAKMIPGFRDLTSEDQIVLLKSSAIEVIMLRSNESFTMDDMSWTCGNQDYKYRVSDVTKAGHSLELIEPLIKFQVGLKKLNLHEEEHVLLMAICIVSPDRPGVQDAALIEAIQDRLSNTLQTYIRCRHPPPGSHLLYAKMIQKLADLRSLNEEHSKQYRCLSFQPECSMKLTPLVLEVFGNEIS
Sequence of Peroxisome proliferator-activated receptor delta (Homo sapiens) (Q03181 whole entry, looked up): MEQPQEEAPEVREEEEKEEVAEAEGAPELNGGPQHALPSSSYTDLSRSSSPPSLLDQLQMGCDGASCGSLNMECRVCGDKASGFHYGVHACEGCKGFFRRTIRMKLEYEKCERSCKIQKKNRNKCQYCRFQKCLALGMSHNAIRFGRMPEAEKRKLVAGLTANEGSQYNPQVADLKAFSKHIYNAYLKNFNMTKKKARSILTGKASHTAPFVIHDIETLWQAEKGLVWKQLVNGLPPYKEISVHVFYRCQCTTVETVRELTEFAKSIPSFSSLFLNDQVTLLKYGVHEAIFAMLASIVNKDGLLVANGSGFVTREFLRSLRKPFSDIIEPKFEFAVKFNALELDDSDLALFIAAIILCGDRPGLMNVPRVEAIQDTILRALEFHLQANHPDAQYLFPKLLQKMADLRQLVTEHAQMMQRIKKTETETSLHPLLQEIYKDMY
Sequence of Bile acid receptor (Homo sapiens) (Q96RI1 whole entry, looked up): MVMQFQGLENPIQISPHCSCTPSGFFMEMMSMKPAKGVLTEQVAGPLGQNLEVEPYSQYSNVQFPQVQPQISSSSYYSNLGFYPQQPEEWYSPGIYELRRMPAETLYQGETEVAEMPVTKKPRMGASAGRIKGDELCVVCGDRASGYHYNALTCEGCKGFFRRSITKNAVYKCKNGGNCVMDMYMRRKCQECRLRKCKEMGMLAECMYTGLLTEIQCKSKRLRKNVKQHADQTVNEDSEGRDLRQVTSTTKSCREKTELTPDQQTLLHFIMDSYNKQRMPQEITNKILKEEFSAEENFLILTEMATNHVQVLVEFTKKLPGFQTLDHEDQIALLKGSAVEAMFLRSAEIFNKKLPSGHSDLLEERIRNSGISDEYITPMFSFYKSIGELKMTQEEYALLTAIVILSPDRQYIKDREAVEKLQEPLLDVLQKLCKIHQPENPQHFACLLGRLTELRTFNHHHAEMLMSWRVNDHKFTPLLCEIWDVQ
Sequence of Peroxisome proliferator-activated receptor gamma (Homo sapiens) (P37231 whole entry, looked up): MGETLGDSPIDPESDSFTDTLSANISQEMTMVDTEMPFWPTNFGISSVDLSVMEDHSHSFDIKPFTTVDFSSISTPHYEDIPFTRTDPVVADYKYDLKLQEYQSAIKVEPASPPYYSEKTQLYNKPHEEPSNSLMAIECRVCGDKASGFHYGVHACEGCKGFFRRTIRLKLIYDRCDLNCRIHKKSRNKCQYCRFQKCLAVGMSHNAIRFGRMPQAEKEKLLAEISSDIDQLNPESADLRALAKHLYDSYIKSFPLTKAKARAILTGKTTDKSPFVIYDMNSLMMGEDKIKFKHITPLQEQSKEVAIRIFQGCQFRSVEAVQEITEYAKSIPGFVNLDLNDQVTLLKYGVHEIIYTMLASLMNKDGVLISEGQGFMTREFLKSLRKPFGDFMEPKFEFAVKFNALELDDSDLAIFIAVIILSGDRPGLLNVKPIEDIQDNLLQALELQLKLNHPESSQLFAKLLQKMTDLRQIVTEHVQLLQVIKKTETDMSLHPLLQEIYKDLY
Sequence of Aryl hydrocarbon receptor (Homo sapiens) (P35869 whole entry, looked up): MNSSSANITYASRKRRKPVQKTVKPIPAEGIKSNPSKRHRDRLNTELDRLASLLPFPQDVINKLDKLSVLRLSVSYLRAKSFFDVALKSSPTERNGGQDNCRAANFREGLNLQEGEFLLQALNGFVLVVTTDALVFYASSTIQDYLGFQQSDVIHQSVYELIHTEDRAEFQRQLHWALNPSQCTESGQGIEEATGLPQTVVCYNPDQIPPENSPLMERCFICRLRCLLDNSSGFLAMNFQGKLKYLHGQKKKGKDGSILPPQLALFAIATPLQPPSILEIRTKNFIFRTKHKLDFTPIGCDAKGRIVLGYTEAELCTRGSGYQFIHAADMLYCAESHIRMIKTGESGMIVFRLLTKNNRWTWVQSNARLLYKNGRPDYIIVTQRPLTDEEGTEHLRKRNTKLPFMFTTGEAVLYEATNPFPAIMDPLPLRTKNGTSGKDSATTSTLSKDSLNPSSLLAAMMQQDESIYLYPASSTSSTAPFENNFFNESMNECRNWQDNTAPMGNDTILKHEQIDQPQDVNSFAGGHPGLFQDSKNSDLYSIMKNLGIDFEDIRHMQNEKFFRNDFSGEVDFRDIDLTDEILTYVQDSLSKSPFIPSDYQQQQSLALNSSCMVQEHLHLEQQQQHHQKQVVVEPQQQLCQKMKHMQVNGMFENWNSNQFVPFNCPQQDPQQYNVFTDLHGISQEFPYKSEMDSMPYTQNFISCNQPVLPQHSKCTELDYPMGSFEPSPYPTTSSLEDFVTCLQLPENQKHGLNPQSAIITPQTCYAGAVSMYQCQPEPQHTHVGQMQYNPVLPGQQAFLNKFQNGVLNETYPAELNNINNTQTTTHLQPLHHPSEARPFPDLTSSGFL

O=C1CCN(c2ccccc2)N1
inactive: [1] | [2] | [3] | [4] | [5] | [6] | [7] | [8] | [9] | [10]

CC1(C)S[C@@H]2[C@H](NC(=O)C(C(=O)O)c3ccccc3)C(=O)N2[C@H]1C(=O)O (stereo not given in full)
inactive: [1] | [2] | [11] | [3] | [4] | [5] | [12] | [6] | [13] | [7] | [14] | [8] | [15] | [10] | [16]

CCOc1ccccc1N
inactive: [1] | [2] | [17] | [18] | [4] | [5] | [12] | [6] | [7] | [15] | [10] | [19] | [16]

CC1=C(CC(=O)O)c2cc(F)ccc2/C1=C\c1ccc(S(C)(=O)=O)cc1
inactive: [1] | [2] | [3] | [4] | [5] | [12] | [6] | [7] | [15] | [10]

CC/C=C\CCOC(=O)C(C)C
inactive: [1] | [2] | [11] | [4] | [5] | [12] | [6] | [13] | [15] | [10]

O=C(O)CN(CCN(CC(=O)O)CC(=O)O)CCN(CC(=O)O)CC(=O)O
inactive: [1] | [2] | [17] | [3] | [4] | [5] | [12] | [13] | [7] | [15] | [10]

CN1CCN(c2c(F)cc3c(=O)c(C(=O)O)cn4c3c2SCC4)CC1
inactive: [1] | [2] | [3] | [18] | [4] | [5] | [12] | [6] | [13] | [7] | [14] | [8] | [15] | [9] | [10] | [19]

CCCCNc1ccc(C(=O)OCCN(CC)CC)cc1
inactive: [1] | [2] | [17] | [3] | [4] | [5] | [12] | [6] | [13] | [14] | [15] | [19]

COc1ccc(S(=O)(=O)Nc2nnc(CC(C)C)s2)cc1
inactive: [1] | [2] | [11] | [3] | [18] | [4] | [5] | [12] | [6] | [13] | [7] | [10]

Cc1cc(S(=O)(=O)O)c(N)cc1Cl
inactive: [1] | [2] | [17] | [3] | [4] | [5] | [12] | [6] | [13] | [14] | [15] | [10] | [19]

FC(F)(F)c1ccccc1
inactive: [1] | [2] | [17] | [4] | [12] | [13] | [7] | [14] | [15] | [10]

CCN(O)CC
inactive: [1] | [2] | [11] | [3] | [4] | [5] | [12] | [6] | [13] | [14] | [15] | [19]

Cc1ccc(C)c(N)c1
inactive: [1] | [2] | [11] | [3] | [4] | [5] | [6] | [13] | [7] | [8] | [15] | [9] | [10] | [19]

CC(C)CC(=O)OCc1ccccc1
inactive: [1] | [2] | [11] | [3] | [4] | [5] | [12] | [13] | [14] | [15] | [10] | [16]

CC1CN(c2ccccc2)NC1=O (stereo not given)
inactive: [1] | [2] | [17] | [4] | [5] | [12] | [13] | [7] | [14] | [8] | [15] | [9] | [19]

CCCCCCn1c(=O)c2c(ncn2C)n(C)c1=O
inactive: [3] | [18] | [4] | [5] | [12] | [6] | [15] | [10]

N#CSCC(=O)O
inactive: [3] | [18] | [4] | [5] | [6] | [13] | [7] | [14] | [8] | [15] | [9] | [10]

Cc1onc(-c2ccccc2)c1C(=O)Cl
inactive: [17] | [3] | [4] | [5] | [12] | [6] | [7] | [8] | [15] | [9] | [10] | [19]

O=C1Nc2ccc([N+](=O)[O-])cc2C1=O
inactive: [4] | [5] | [12] | [6] | [13] | [7] | [14] | [15] | [10]

Cc1ccccc1C(=O)Nc1ccc(C(=O)N2CCCC(O)c3cc(Cl)ccc32)c(C)c1 (stereo not given)
inactive: [1] | [17] | [3] | [18] | [4] | [5] | [12] | [7] | [15] | [9] | [10] | [19]

CCC(=O)c1ccc2c(c1)N(CCCN(C)C)c1ccccc1S2
inactive: [20] | [3] | [12] | [8] | [9]

C/C(=N\O)[C@@H](C)NCC(C)(C)CN[C@H](C)/C(C)=N/O
inactive: [17] | [3] | [18] | [4] | [5] | [12] | [6] | [13] | [15] | [10] | [19]

CC[C@H]1CC[C@H](NCc2cc3c(cc2OC)[C@H]2C[C@H]2C(=O)N3C)[C@H](c2ccccc2)N1
inactive: [17] | [3] | [4] | [5] | [12] | [13] | [15] | [10]
